The text below walks through data of PubChem BioAssay.

Unmarked numbers belong to inactive results. Activity calls are given as the source filed them.

This experiment can be described thus: S. cerevisiae growth modulation with rapamycin, primary screen, strain BY4716, OD600, 96 h (AID 1091). Further: test concentration not given here. The conditions noted are these: higher = more signal, called active from +8 up or from −8 down.
`CC1CC/C=C\[C@H]2OC34C=CCN(C(C)(C)C)C(=O)[C@H]3N(CCCCCO)C(=O)[C@@H]4C2C(=O)O1` (stereo not given in full): the z-score was -0.615.

As to `COc1cc(NN2C(C(O)c3cc(OC)c(OC)c(OC)c3)C=CC3C(=O)N(C)C(=O)C32)cc(OC)c1OC` (stereo not given), the z-score is -0.0522.

`[N-]=[N+]=NCc1ccccc1[C@H]1OC(c2ccc(OCCCO)cc2)=N[C@@]1(Cc1ccccc1N=[N+]=[N-])C(=O)NCC(O)CO` (stereo not given in full): the z-score was 0.134.

In the case of `C=C(COC)/C(=C/C[C@H](OC(=O)c1ccncc1)c1ccccc1OCCO)c1cc(C(=O)OC)ccc1OC`, the z-score was -0.498.

`CC(C)=C1C(=O)C(c2ccccc2)=C2CN3C(=O)N(CCc4ccccc4)C(=O)[C@]3(Cc3ccc(C(F)(F)F)cc3)[C@H]21`: the z-score was 0.812.

Regarding `NCCCCCCNC(=O)[C@@H]1C[C@@H]2C(=O)N[C@@H](CCCCN)C(=O)N2[C@@H]1c1ccc(O)cc1`, the z-score was -1.38.

Take `CC(C)[Si](C#CCCCC#N)(O[C@H](c1ccccc1)c1cn(Cc2ccccc2)nn1)C(C)C`: the z-score was -2.8.

Regarding `CC(C)c1ccc(NN2C(C(O)c3ccc(C#N)cc3)C=CC3C(=O)N(c4ccccc4)C(=O)C32)cc1` (stereo not given), the z-score was 0.44.

`COC(=O)[C@]1(CCS(=O)(=O)c2ccccc2)N=C(c2ccc(OCCCO)cc2)O[C@@H]1c1ccccc1N=[N+]=[N-]`: the z-score was 35.7 (active).

Regarding `C=C[C@H](C)[C@H](OC(=O)Nc1ccc(SC)cc1)c1ccc(OCCO)cc1`, the z-score is 0.375.

Consider `Cc1ccc(S[C@]2(C(=O)NCC(F)(F)F)CC(=O)N(Cc3cc(C(F)(F)F)cc(C(F)(F)F)c3)[C@@H]2c2ccc(CO)cc2)cc1`, for which the z-score was -1.53.

With `O=C1OCCC=C[C@H]2OC34C=CCN(c5ccc6ccccc6c5)C(=O)[C@H]3N(CCCO)C(=O)[C@@H]4C12` (stereo not given in full), the z-score is 0.345.

Consider `O=C1O[C@H](c2ccccc2)[C@H](c2ccccc2)N2[C@H]1[C@@H](C(=O)O)[C@]1(C(=O)Nc3ccc(C#CCCO)cc31)[C@H]2c1ccccc1OCCO`, for which the z-score is 0.224.

Consider `COC(=O)[C@@]1(Cc2ccc(F)cc2)[C@H]2c3cc(C(=O)N4CCCC4)n(CCc4c[nH]c5ccccc45)c3C[C@H]2CN1C(=O)c1ccccc1`, for which the z-score was 7.25.

With `[N-]=[N+]=Nc1ccccc1C[C@]1(C(=O)N2CCOCC2)COC(c2ccc(OCCCO)cc2)=N1`, the z-score is -2.08.

As to `C=CCN1C(=O)[C@]2(CCC(=O)OC(C)(C)C)N=C(c3ccc(OCCCO)cc3)O[C@@H]2c2ccccc21`, the z-score is 3.46.

Regarding `O=C1OCCC=C[C@H]2OC34C=CCN(Cn5nnc6ccccc65)C(=O)[C@H]3N(CCCO)C(=O)[C@@H]4C12` (stereo not given in full), the z-score is -0.342.

For `COCCOC(=O)N1C(=O)[C@@]2(c3ccccc31)[C@H](c1ccc(O)cc1)N1[C@H](c3ccccc3)[C@H](c3ccccc3)OC(=O)[C@H]1[C@@H]2C(=O)N1CCN(c2ncccn2)CC1`, the z-score is 1.84.

Take `Cc1ccc(S[C@]2(C(=O)NCC(F)(F)F)CC(=O)N(Cc3cc(C(F)(F)F)cc(C(F)(F)F)c3)[C@@H]2c2ccc(CO)cc2I)cc1`: the z-score is -0.857.

For the molecule `C#CCN([C@@H](Cc1ccccc1)C(=O)OC)[C@@H](/C=C/C1CC1)[C@H](O)Cc1ccccc1`, the z-score is -0.0898.

For `CC(C)C(CO)N1C(=O)[C@@H]2[C@H]3C(=O)OCC=C[C@H]3OC23C=CCN(c2ccc(Cl)cc2)C(=O)[C@@H]13` (stereo not given in full), the z-score is 1.25.

With `COC(=O)[C@@]1(Cc2ccc(F)cc2)[C@H]2c3cc(C(=O)N4CCCC4)n(Cc4ccc(C)c(F)c4F)c3C[C@H]2CN1C(=O)c1ccccc1`, the z-score was 0.378.

On to `COc1ccccc1CN1C(=O)c2ccccc2[C@](Cc2ccccc2I)(C(=O)O)[C@@H]1c1ccc(CO)cc1`, for which the z-score is -0.0193.

On to `COc1ccc([C@H]2OC[C@@H]3C[C@H](Cc4ccccc4)C(=O)N32)cc1`, for which the z-score is 0.861.

Turning to `COCCOC(=O)N1C(=O)[C@@]2(c3cc(C#CC4(O)CCCCCC4)ccc31)[C@H](c1ccc(O)cc1)N1[C@H](c3ccccc3)[C@H](c3ccccc3)OC(=O)[C@H]1[C@@H]2C(=O)N1CCN(c2ncccn2)CC1`, the z-score is 1.07.

Take `CCCC1(C(=O)OC)C=C2C(=C(C)C(=O)C2C)CN1` (stereo not given): the z-score is 0.578.

For the molecule `COc1cc(NN2C(C(O)c3ccco3)C=CC3C(=O)N(C)C(=O)C32)cc(OC)c1OC` (stereo not given), the z-score was 0.462.

`CCCNC(=O)[C@@H]1c2ccccc2C(=O)N(Cc2ccc(OC(F)(F)F)cc2)[C@H]1c1ccc(CO)cc1`: the z-score is -0.174.

As for `C=CC[C@@H](OC(=O)Nc1ccc(OC)cc1)c1ccc(O)c(F)c1`, the z-score is -2.74.

Turning to `CCCC[C@@H](O)C1=C(COC)C[C@H]2C(=O)N(Cc3ccccc3)C(=O)[C@H]2[C@H]1CO`, the z-score is 0.719.

Regarding `CC(C)NC(=O)[C@@]1(c2ccc([N+](=O)[O-])cc2)CC(=O)N(C2CCCCC2)[C@@H]1c1ccc(CO)cc1`, the z-score is -0.55.

Regarding `CC1CC/C=C\[C@H]2OC34C=CCN(c5ccc(Cl)cc5)C(=O)[C@H]3N(C(C)CO)C(=O)[C@]4(C)C2C(=O)O1` (stereo not given in full), the z-score is 0.334.

Take `COc1cc2c(cc1O)C(C1CC1)N(Cc1cccc(OC(F)(F)F)c1)CC2` (stereo not given): the z-score is -2.53.

Take `CC(c1ccccc1)C(O)C1C=CC2C(=O)N(C)C(=O)C2N1Nc1ccccc1` (stereo not given): the z-score was 0.419.

`CCOC(=O)C1=CC[C@@H](c2ccccc2F)N(S(=O)(=O)c2ccc(C)cc2)[C@H]1c1ccccc1`: the z-score is 0.151.
